# High-throughput results from PubChem BioAssay.
# DT40 TDP1 no CPT: qHTS for Inhibitors of human tyrosyl-DNA phosphodiesterase 1 (TDP1): qHTS in cells in absence of CPT. DT40 Tdp1-/- hTDP1 cells, no CPT, ATP luminescence, 48 h. 420,000 compounds, 15% hits. Potency, µM (titrated, usually from 46.2 µM), for inactives: top-dose activity change, negative = growth inhibition, actives largely listed as inhibitors; also: potency is read from the fitted curve at half-maximal effect; % is scaled to controls: 0 for no effect and ±100 for the full control effect; nearly all actives have a fitted effect of over 55% in size
#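 A cellular qHTS used chicken DT40 cells lacking endogenous Tdp1 but carrying stably transfected human TDP1. Compounds were applied without camptothecin, and cell growth kinetics were judged by ATP-dependent luminescence after ≥48 hr.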
# TGFb SMAD3 inh: inhibitors of TGF-b signaling; HepG2 CAGA-GFP TGF-b/SMAD3 reporter, GFP fluorescence, 18 h; TGF-beta stimulated, 500 pg/mL final; Potency, µM (highest dose often 46.1 µM), without a hit: at the highest dose activity, negative = inhibition, hits mostly inhibitors; 410,000 compounds, 1.2% hits; also: potency is read from the fitted curve at half-maximal effect; % is scaled to controls: 0 for no effect and ±100 for the full control effect; nearly all actives have a fitted effect of over 65% in size
#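 Inhibition was scored as loss of TGF-beta-induced (500 pg/mL final, 18 hours, 37 degrees C) GFP in HEPG2 cells carrying a CAGA-GFP reporter, in DMEM with 1% FBS. Well GFP was summed per cell; Activity was normalised to unstimulated and stimulated DMSO wells, then concentration-response fitting.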
# HepG2 tox: counter-screen for TGF-b inhibitors: cytotoxicity in HepG2 cells. HepG2 CAGA-GFP viability, ATP luminescence, 18 h. Potency, µM (highest dose often 46.1 µM), for the others: at the highest dose activity change, negative = cytotoxicity, most hits filed as cytotoxic. 410,000 compounds, 0.76% hits. AID 588856; also: potency is read from the fitted curve at half-maximal effect
#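 HepG2 CAGA-GFP cells (1000/well, DMEM with 1% FBS) received compound, then TGF-beta at 500 pg/mL final, and were incubated 18 hours at 37 degrees C. Viability was read by CellTiter-Glo luminescence. Media-only wells were set as complete cell-killing and DMSO as no toxicity.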
# DT40 TDP1 CPT: growth inhibition of DT40 Tdp1-/-;hTDP1 cells with camptothecin (screen for TDP1 inhibitors); chicken DT40 Tdp1-/-;hTDP1 cells + 20 nM CPT, ATP luminescence, 48 h; Potency, µM (doses to about 46.2 µM), for the others: at the top dose activity change, negative = growth inhibition, hits mostly inhibitors; 420,000 compounds, 12% hits; also: potency is read from the fitted curve at half-maximal effect; % is scaled to controls: 0 for no effect and ±100 for the full control effect; nearly all actives have a fitted effect of over 55% in size
#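 Chicken DT40 Tdp1-/- cells stably complemented with human TDP1 were seeded at 400 cells/well in medium containing 20 nM camptothecin, exposed to pin-transferred compounds, and grown at 37 °C for at least 48 hr. Viability was read as ATP luminescence.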
# IL-1B inflam inh: blocks inflammasome-driven IL-1 beta release | THP-1 LPS/ATP IL-1B secretion, AlphaLISA, 16 h; hits give low values | AID 743279 | 360,000 compounds, 4.7% hits | activity change, % at 57.5 µM; in the data active = activity change below about -50%; inconclusive = mostly about -30% to -49%; also: % is scaled to controls: 0 for no effect and ±100 for the full control effect
#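 THP-1 cells pretreated 1 hr with compounds (up to 57.5 uM final), then stimulated with LPS (250 ng/mL final) plus ATP (1.25 mM final); secreted IL-1B measured by AlphaLISA after 16 hr, decreased signal indicating inhibition.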
# TDP1 inh: TDP1 (human) enzyme inhibition. 350,000 compounds, 0.28% hits. recombinant TDP1, AlphaScreen DNA substrate cleavage. Q9NUW8. Potency, µM (top dose mostly 130 µM), inactives show top-dose activity change, negative = inhibition, hits mostly inhibitors; also: potency is read from the fitted curve at half-maximal effect; % is scaled to controls: 0 for no effect and ±100 for the full control effect; nearly all actives have a fitted effect of over 40% in size
# Target sequence (Q9NUW8 whole entry, looked up): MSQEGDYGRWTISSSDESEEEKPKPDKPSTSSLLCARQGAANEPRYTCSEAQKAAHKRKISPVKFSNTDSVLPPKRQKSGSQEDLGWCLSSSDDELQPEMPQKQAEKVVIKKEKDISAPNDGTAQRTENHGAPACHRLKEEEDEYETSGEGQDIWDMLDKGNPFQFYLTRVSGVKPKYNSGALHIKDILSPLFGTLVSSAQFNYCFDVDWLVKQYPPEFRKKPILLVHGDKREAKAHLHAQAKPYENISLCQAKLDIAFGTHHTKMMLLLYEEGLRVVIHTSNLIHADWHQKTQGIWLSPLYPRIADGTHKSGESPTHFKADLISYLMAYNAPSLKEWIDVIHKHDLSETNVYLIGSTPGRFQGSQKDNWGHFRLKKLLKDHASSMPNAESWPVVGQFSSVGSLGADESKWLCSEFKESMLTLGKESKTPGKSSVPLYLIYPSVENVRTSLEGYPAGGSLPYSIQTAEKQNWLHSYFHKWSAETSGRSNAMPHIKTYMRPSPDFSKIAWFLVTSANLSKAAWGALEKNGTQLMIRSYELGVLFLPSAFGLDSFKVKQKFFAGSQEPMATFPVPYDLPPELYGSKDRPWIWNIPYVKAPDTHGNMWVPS
#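 Signal: AlphaScreen proximity between streptavidin donor and anti-FITC acceptor beads on intact substrate. Reaction: Tdp1 1 nM, substrate 15 nM final, 5 min RT after 15 min compound preincubation.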
# Starred values were filed as active, the others as inactive; u = inconclusive; x = no result given; [ ] = remark or other dose. In the library only some 19% were active in any assay of this set; here they are far more common. Unless noted, calls follow the shape of the dose curve; as a rule, active = well fitted curve in the direction sought with a large enough effect; inconclusive = small, poorly fitted or top-dose-only effect, or another doubt; inactive = no such curve, though single readings can be large; an effect the other way counts as inactive or inconclusive.
SMILES,DT40 TDP1 no CPT,TGFb SMAD3 inh,HepG2 tox,DT40 TDP1 CPT,IL-1B inflam inh,TDP1 inh
CC(=O)Nc1cc(-c2cccnc2)cn2c(-c3cccc(C(F)(F)F)c3)cnc12,u,-25%,-17%,18µM*,-12,x
Cc1ccc(/C(N)=N/OC(=O)c2cccc(Cn3cc(C(F)(F)F)ccc3=O)c2)cc1,18µM*,0%,-22%,u,-68*,6%
CC(C)N(Cc1nc(-c2ccccc2)no1)C(=O)COc1ccccc1,u,-6%,0%,u,1,-3%
O=C1c2cccc3c(Cl)ccc(c23)C(=O)N1O,5.8µM*,-30%,6%,u,2,22µM*
CCO[C@@H]1OC(C(=O)Nc2ccccc2)=C[C@H](c2ccc(C(F)(F)F)cc2)[C@H]1CCCO,u,u,-17%,u,-12,3%
Cc1ccc(S(=O)(=O)N2C[C@]3(O)C[C@@H]4C(=O)N(c5ccccc5)C(=O)[C@@H]4C[C@]3(OC(=O)NC3CCCC3)C2)cc1,21µM*,-4%,-22%,u,-1,x
Cc1[nH]c(C)c(S(=O)(=O)NCc2ccc(F)cc2)c1C(=O)N1CCCC1,14%,0%,-37%,-4%,-5,0%
COc1cc(=O)n2c(c1C(=O)NC(C)c1ccco1)CCN(Cc1ccccc1Cl)CC2 (centres undefined),-23%,x,x,2%,x,x
O=C(COC(=O)/C=C/c1ccco1)NC1CCCCC1,-18%,u,0%,-26%,-13,50µM*
CS(=O)(=O)Cc1nc2ccccc2oc1=O,6.5µM*,0%,0%,6.5µM*,10,x
Cc1ccc(NC(=O)Cn2cnc3sc(C(=O)O)c(C)c3c2=O)cc1Cl,5%,1%,-3%,-8%,x,2%[12.3 µM]
c1ccc(COc2ncnc3c2ncn3CCCNCC(c2ccccc2)c2ccccc2)cc1,16µM*,16µM*,11µM*,26µM*,-94*,x
COc1ccc(-c2cn3nc(N4CCCC(C(=O)Nc5ccc(C)c(C)c5)C4)sc3n2)cc1 (centres undefined),12µM*,0%,-12%,u,x,5%
CC(=O)Nc1cc(-c2ccccc2F)cn2c(-c3ccccc3)cnc12,u,-14%,-33%,16µM*,-25,x
CCc1ccc(N2C(=O)CS(=O)(=O)C23C(=O)N(Cc2ccccc2F)c2ccccc23)cc1 (centres undefined),u,11%,-6%,u,x,1%
COc1ccc(C2CC(=O)c3cc(-c4nc(-c5cccc([N+](=O)[O-])c5)cs4)c(=O)n(-c4ccc(C)c(C)c4)c3C2)cc1 (centres undefined),0%,u,0%,10%,x,0%
CN(C)c1ncc2nc(-c3ccc(Cl)cc3)c(=O)n(CCC#N)c2n1,-2%,x,x,2%,x,x
COc1ccc(Cl)cc1N/C(N)=N/c1nc(C)cc(C)n1,-19%,-3%,1%,-17%,15,2%
O=C(O)c1cccc(S(=O)(=O)Nc2ccccc2C(=O)NCCc2ccccc2)c1,-17%,-5%,-14%,-3%,23,0%
CCOc1ccc(OCC)c(NC(=O)c2cnn(-c3ccc(F)cc3)c2-n2cccc2)c1,x,-5%,-15%,x,x,0%
CCOc1ccc(C(=O)Nc2ccc3oc(-c4cccnc4)nc3c2)cc1,-16%,-29%,14%,1%,x,x
